Compound activity (PubChem)
ABCB6 inh MLPCN = inhibitors of human ABC transporter ABCB6; fluorescence ratio to DMSO, % at 10 µM; hit rate 0.19% among 360,000; Q9NP58; K562-ABCB6 porphyrin accumulation, flow cytometry, 1 h; hits give low values;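 active = fluorescence ratio to DMSO below 75%, the collection mean minus 3 SD; inconclusive = too few cells collected in the well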;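 note: signal is porphyrin accumulated inside mitochondria; 100% equals median channel fluorescence of DMSO control wells; lower ratio means ABCB6 inhibition with less porphyrin fluorescence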
AI-2 QS mod = modulates the Vibrio harveyi AI-2 quorum sensing system; Vibrio harveyi JMH597 AI-2 luminescence/OD600 ratio, 9 h; hits give low values; strain lacks LuxN and CqsS sensors; 0 = neutral-control median; activity change, % at 7.5 µM; hit rate 0.4% among 300,000; in the data active = activity change below about -75%, passing the limit was not always enough; inconclusive = no clear call, values can overlap the other calls;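 note: luminescence divided by OD600 gain over 9 h not by final OD600 alone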
PHOSPHO1 inh = PHOSPHO1 (human) inhibition. Q8TCT1. recombinant PHOSPHO1, absorbance phosphatase assay. inhibition, % at 13.3 µM. hit rate 1.1% among 290,000; in the data active = inhibition above about 60%
Target sequence (Q8TCT1 whole entry, looked up): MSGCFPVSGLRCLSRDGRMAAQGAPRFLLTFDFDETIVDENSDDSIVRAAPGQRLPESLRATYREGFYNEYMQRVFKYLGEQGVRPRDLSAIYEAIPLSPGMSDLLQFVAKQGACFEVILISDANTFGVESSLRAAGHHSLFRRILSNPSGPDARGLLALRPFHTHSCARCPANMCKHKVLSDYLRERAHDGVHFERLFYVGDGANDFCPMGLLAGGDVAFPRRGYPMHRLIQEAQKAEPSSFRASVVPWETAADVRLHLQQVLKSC
PABP FP inh = PABP-poly(A) binding inhibition; P11940; PABP-poly(A) RNA binding, fluorescence polarization; calls only at 35 µM; hit rate 1% among 290,000; AID 2014;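 note: calls also rest on retests at 20 µM and on dose response follow-up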
eIF4H FP inh = inhibitors of RNA binding by human eIF4H; Q15056; hit rate 0.94% among 290,000; AID 2012; eIF4H fluorescence polarization binding assay; inhibition, % at 35 µM;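 note: calls also rest on retests at 20 µM and on dose response follow-up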
PABP1 MLLE inh = blocks PAM2 peptide binding to the PABP1 MLLE domain | inhibition, % at 20 µM | hit rate 0.36% among 360,000 | GST-MLLE / FITC-PAM2 fluorescence polarization; in the data active = inhibition above about 35%, passing the limit was not always enough;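 note: plate controls were DMSO wells with GST-MLLE for no effect and wells lacking GST-MLLE protein for full effect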
JMH597 growth = retest: inhibitors of Vibrio harveyi JMH597 growth | shares compounds with AI-2 QS mod | OD600 absorbance, 9 h; lacks LuxN and CqsS sensors | growth inhibition, % at 7.5 µM | hit rate 1% among 750 | AID 2726;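 active = every replicate shows growth inhibition above 50%; inconclusive = at least half, but not all, replicates pass that cutoff; inactive = fewer than half of replicates pass it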
BB721 const-QS lum = retest counter-screen: luminescence loss in constitutive-on quorum sensing strain BB721. inhibition, % at 7.5 µM. hit rate 95% among 750. Vibrio harveyi BB721 luminescence, 9 h. shares compounds with AI-2 QS mod. AID 2727;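 active = inhibition above about 80% in every replicate, not just on average, limit read from the data; inconclusive = at least half of replicates past the limit, but not all; inactive = fewer than half of replicates past the limit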
BB721 growth rt = retest: blocks Vibrio harveyi BB721 growth; shares compounds with AI-2 QS mod; OD600 absorbance, 9 h; growth inhibition, % at 7.5 µM; hit rate 3% among 750;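 active = every replicate shows growth inhibition above 50%; inconclusive = at least half but not all replicates above 50% inhibition; inactive = under half of replicates above 50% inhibition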
JMH597 AI-2 mod = Vibrio harveyi AI-2 signaling luminescence modulation – JMH597 strain, confirmation; shares compounds with AI-2 QS mod; Vibrio harveyi JMH597 AI-2 quorum sensing luminescence, 9 h; luxN and CqsS knockout, AI-2 only; hit rate 97% among 750; inhibition, % at 7.5 µM;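 active = every replicate shows more than 75% inhibition of signal versus neutral control wells; inconclusive = half to three quarters of replicates exceed 75% inhibition; inactive = fewer than half of replicates exceed 75% inhibition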
The depositor's hits bear a star; i = inactive; ? = inconclusive; / = no result given; + = active, no number. Hits are enriched below; roughly 2.6% of the tested compounds scored in any of these assays. Unless noted, the rule behind the calls is not given here.

SMILES	ABCB6 inh MLPCN	AI-2 QS mod	PHOSPHO1 inh	PABP FP inh	eIF4H FP inh	PABP1 MLLE inh	JMH597 growth	BB721 const-QS lum	BB721 growth rt	JMH597 AI-2 mod
OC(c1ccccc1)c1nc(-c2cccc(C(F)(F)F)c2)cs1 (centres undefined)	102	/	/	/	/	-7	/	/	/	/
Fc1ccc(-c2nnn(Cc3nc4ccccc4s3)n2)cc1	94	-90*	4	i	1	2	22	98*	25	98*
NC(=O)NC(=O)CSc1nc(C2CCCCC2)n(-c2ccccc2)n1	98	26	3	i	-1	-2	/	/	/	/
C[N+](C)(C)CCNC(=O)c1ccccc1	101	/	/	/	/	/	/	/	/	/
O=C(c1cc2cc(Cl)ccc2[nH]1)N1CCN(C(=O)c2ccco2)CC1	104	-94*	7	i	-8	-4	15	97*	15	98*
C=CCOc1c(CNc2ccc(C(=O)O)cc2)cccc1OCC	98	-89*	22	i	-7	-2	5	95*	-2	98*
COc1cc(C2C(C#N)=C(N)OC3=C2C(=O)CC(C)(C)C3)c([N+](=O)[O-])cc1OC (centres undefined)	98	7	8	?	?	78	/	/	/	/
CCCCOC(=O)Nc1ccc(S(=O)(=O)Nc2ncccn2)cc1	99	-91*	16	i	-1	-6	-16	96*	-18	97*
COC(=O)c1cccc(NC(=S)NCc2ccc(Cl)cc2)c1	91	-83*	-7	i	-7	-20	-24	90*	3	92*
COc1cccc(CNC(=O)C(C)n2ccc3cc(S(=O)(=O)N4CCCCCC4)ccc32)c1 (centres undefined)	96	5	18	i	-8	7	/	/	/	/
COc1ccc(CNC(=O)c2nc(S(=O)(=O)Cc3ccccc3)ncc2Cl)cc1	88	4	17	i	-9	16	/	/	/	/
CCN(CC)S(=O)(=O)c1ccc(NC(=S)NC(=O)C2CCC2)cc1	97	11	/	i	2	13	/	/	/	/
O=C1C=C(c2n[nH]nc2-c2ccccc2)C[C@@H](c2ccc(F)cc2)C1	99	/	/	/	/	4	/	/	/	/
O=C(/C=C/c1ccccc1)NNc1ccc(Cl)cc1	102	-97*	4	i	8	12	32	100*	?	100*
CC(Cc1cccnc1)NC(=O)c1cc(COc2c(F)cccc2F)on1 (centres undefined)	97	?	24	i	-10	3	-17	88*	-6	92*
CCOc1ccc(N2C(=O)CC(Sc3nc4ccc(OCC)cc4s3)C2=O)cc1 (centres undefined)	92	6	/	/	/	5	/	/	/	/
N/C(=N\OC(=O)COc1ccc2ccccc2c1)c1cccnc1	103	-90*	-68	i	-1	4	34	98*	-9	99*
N#Cc1nc(-c2ccccc2)oc1NCc1ccco1	90	?	6	i	-4	-8	6	90*	3	93*
O=C(/C=C/c1ccccc1Cl)NCc1cccs1	99	-93*	16	i	1	13	14	97*	1	98*
COc1ccccc1/C=C\C=N\n1c(C2CCCCC2)n[nH]c1=S	94	?	18	i	-6	-28	24	94*	24	97*
CC(C)Oc1cccc(C(=O)Nc2nnc([C@H]3C[C@H](O)[C@@H](CO)O3)s2)c1	93	/	/	/	/	-1	/	/	/	/
O=C1CC(SCCO)C(=O)N1c1ccc(Oc2ccccc2)cc1 (centres undefined)	99	-83*	-10	i	-2	1	5	91*	13	92*
CS(=O)(=O)c1sc2nc(-c3cccs3)cc(-c3ccccc3)c2c1N	125	12	11	?	?	6	/	/	/	/
CNc1nc(SCC(=O)Nc2ccc(Cl)c(Cl)c2)nc(N2CCOCC2)n1	101	?	31	i	-10	-7	-13	-13	-22	-2
O=C(COc1ccccc1)Nc1ccc(S(=O)(=O)NCc2ccco2)cc1	98	-97*	13	i	10	-2	13	100*	-57	100*
SMILES	ABCB6 inh MLPCN	AI-2 QS mod	PHOSPHO1 inh	PABP FP inh	eIF4H FP inh	PABP1 MLLE inh	JMH597 growth	BB721 const-QS lum	BB721 growth rt	JMH597 AI-2 mod
COc1ccc(Cn2nnnc2C(c2ccc(N(C)C)cc2)N2CCC(C)CC2)cc1 (centres undefined)	95	10	56	i	-7	3	/	/	/	/
COc1cccc(/C=N/n2c(C3CCCCC3)n[nH]c2=S)c1OC	98	13	-75	i	-4	-95	/	/	/	/
O=C(NCCc1c[nH]c2ccccc12)c1[nH]c(C(F)(F)F)nc1-c1ccccc1	97	/	/	/	/	-3	/	/	/	/
COc1ccc(Cl)cc1N(CC(=O)N1CCCC1)S(C)(=O)=O	97	?	40	i	3	-16	-12	-7	6	-7
COc1ccc(C(=O)Cn2nnc(-c3cccs3)n2)cc1	99	-81*	24	i	-11	-5	24	93*	-11	96*
c1ccc(OCCSc2nc3ccccc3o2)cc1	92	-80*	20	i	-12	-78	27	94*	7	96*
O=C(c1cc(-c2ccc(O)cc2)on1)N1CCCCCC1	93	-78*	40	i	-10	-11	3	93*	-5	96*
COc1cccc(C(NC(C)=O)c2ccc3cccnc3c2O)c1 (centres undefined)	100	/	45	i	15	6	/	/	/	/
COc1ccccc1/C=C/C=N/n1c(-c2ccccn2)n[nH]c1=S	95	22	16	i	-6	-27	/	/	/	/
CC(C)c1nc(SCC(=O)Nc2nc3c(s2)CCCC3)c2ccccc2n1	101	20	18	i	-6	22	/	/	/	/
O=C1NC[C@@H](CCCCN2C[C@H](Cc3ccc(O)cc3)N(CCc3ccccc3)C(=O)C2=O)N(Cc2ccccc2)C1=O	90	/	/	/	/	/	/	/	/	/
Cc1ccccc1NC(=O)CN1C(=O)S/C(=C\c2ccc(-c3cccc(C(=O)O)c3C)o2)C1=O	97	19	39	i	75	7	/	/	/	/
COc1cc(/C=N/NC(=O)Cn2cnc3ccccc3c2=O)ccc1O	96	-89*	34	i	3	-3	-7	95*	-17	97*
C=CCn1c(-c2cc(OC)c(OC)c(OC)c2)n[nH]c1=S	95	1	-4	i	12	-24	/	/	/	/
COc1ccc(Cl)cc1Nc1nc(-c2sc(NC(=O)c3ccco3)nc2C)cs1	100	34	-109	i	-18	-26	/	/	/	/
c1ccc(CSc2nnc(-c3ccco3)o2)cc1	103	-87*	24	i	-3	-5	15	95*	0	96*
Cc1ccc(CNC(=O)Nc2ccccc2)cc1	89	-91*	-16	i	3	6	-6	97*	4	97*
Cc1nn(Cc2ccc(Cl)cc2)c(C)c1NC(=O)c1c(-c2ccccc2)noc1C	102	-80*	14	i	-10	1	1	93*	-8	94*
Cc1ccc(CNC(=O)/C=C/c2ccccc2Cl)cc1	89	-93*	32	i	3	9	-4	96*	-3	97*
